Reference: PubChem BioAssay AID2284345 (EPA ToxCast)
Results filed as inconclusive are left out. The source made the active and inactive calls. How the source made its calls: active means hit-call score of the fitted dose curve at least 0.9, where 1 is the maximum; inconclusive means response in the unintended direction; inactive means score below 0.9.

Test system: zebrafish Glucocorticoid Receptor (GR), gene 553740
Experiment: ATG_zfGR_EcoTox2: Attagene TRANS-FACTORIAL EcoTox-2 HepG2 Assay for zebrafish Glucocorticoid Receptor (GR)
Description: ATG_EcoTox2 is a cell-based, multiplexed assay created by modifying the existing Attagene TRANS-FACTORIAL system to include a panel of nuclear receptors from some or all the following species: human (Homo sapiens), african clawed frog (Xenopus laevis), rainbow trout (Oncorhynchus mykiss), japanese medaka (Oryzias latipes), and zebrafish (Danio rerio). The ECOTOX2-FACTORIAL format uses HepG2, a human liver cell line, with measurements taken at 24 hours after chemical dosing in a 24-well plate. ATG_zfGR_EcoTox2 is one of 29 assay components calculated in the ATG_EcoTox2 assay. It is designed to make measurements of mRNA induction, a form of inducible reporter, as detected with fluorescence intensity signals by Reverse transcription polymerase chain reaction (RT-PCR) and Capillary electrophoresis technology.The assay endpoint ATG_zfGR_EcoTox2 was analyzed in the positive analysis fitting direction relative to DMSO as the negative control and baseline of activity. Using a type of inducible reporter, measures of mRNA for gain-of-signal activity can be used to understand the reporter gene at the transcription factor-level as they relate to the gene for glucocorticoid receptor. Furthermore, this assay endpoint can be referred to as a primary readout, because this assay has produced multiple assay endpoints where this one serves a reporter gene function. […]

For O=S(=O)(O)C(F)(F)C(F)(F)C(F)(F)C(F)(F)C(F)(F)C(F)(F)F, the outcome was “inactive”.
O=P(Oc1ccccc1)(Oc1ccccc1)Oc1ccccc1 was tested, and the outcome was “inactive”.
